# Reference: publication PMC4336329 (PLoS ONE, 2015)
# The whole screen tested about 310,000 compounds, of which about 14,000 (4.5%) showed an effect of 50% or more. The effect is printed as a negative number. Shown is part of a subset that was picked to be rich in strong results.
# Target: human ether-à-go-go-related gene (hERG) potassium channel (human, UniProt Q12809)
# Experiment: primary screen, population patch clamp on CHO cells stably expressing hERG; higher = less effect of the substance
# 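Further: peak tail current of the secondary pulse compared with the same well before compound.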
# Sequence of human ether-à-go-go-related gene (hERG) potassium channel (Q12809 whole entry, looked up): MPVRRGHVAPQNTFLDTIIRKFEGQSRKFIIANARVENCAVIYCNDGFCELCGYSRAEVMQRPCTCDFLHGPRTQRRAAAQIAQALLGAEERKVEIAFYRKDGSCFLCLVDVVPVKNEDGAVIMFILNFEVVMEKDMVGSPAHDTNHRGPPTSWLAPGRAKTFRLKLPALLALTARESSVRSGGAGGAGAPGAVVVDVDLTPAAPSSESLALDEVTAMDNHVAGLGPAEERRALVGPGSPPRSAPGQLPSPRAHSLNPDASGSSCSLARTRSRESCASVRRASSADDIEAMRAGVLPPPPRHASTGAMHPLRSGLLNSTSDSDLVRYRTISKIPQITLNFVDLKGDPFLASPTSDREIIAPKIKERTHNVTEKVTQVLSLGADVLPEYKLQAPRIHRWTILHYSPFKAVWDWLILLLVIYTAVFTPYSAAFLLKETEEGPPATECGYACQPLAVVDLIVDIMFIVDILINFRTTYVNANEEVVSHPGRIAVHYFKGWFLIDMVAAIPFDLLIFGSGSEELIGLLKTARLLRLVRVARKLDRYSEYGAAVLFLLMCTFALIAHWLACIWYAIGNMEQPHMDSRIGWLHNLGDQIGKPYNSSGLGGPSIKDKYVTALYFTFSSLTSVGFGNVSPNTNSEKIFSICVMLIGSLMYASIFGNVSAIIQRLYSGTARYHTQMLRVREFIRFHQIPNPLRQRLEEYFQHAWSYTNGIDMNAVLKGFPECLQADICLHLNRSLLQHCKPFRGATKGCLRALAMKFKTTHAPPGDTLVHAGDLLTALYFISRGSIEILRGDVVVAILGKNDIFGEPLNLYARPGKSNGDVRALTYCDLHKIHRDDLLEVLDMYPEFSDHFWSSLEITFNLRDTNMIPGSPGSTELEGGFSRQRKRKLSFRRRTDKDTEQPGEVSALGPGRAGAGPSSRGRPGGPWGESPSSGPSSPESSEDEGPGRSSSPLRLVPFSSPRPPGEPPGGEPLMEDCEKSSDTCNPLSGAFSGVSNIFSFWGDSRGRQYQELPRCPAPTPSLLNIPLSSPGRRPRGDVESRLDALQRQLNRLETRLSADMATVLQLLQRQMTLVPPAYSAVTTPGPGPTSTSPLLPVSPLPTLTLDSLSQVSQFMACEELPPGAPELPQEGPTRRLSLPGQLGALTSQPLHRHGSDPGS
row,Compound,"hERG current change (%, negative = inhibition) at 10uM [%]"
1,COc1cc(/C=C2\SC(=O)NC2=O)ccc1Oc1ccc([N+](=O)[O-])cc1[N+](=O)[O-],20.2
2,COc1ccc(-n2nnnc2SCC(=O)N2CCCc3ccccc32)cc1OC,-13.4
3,CCc1nnc(NC(=O)c2ccc3c(c2)C(=O)N(C(C)(C)C)C3=O)s1,7.02
4,CCCOc1ccc(S(=O)(=O)N2CCOCC2)cc1[N+](=O)[O-],-57.8
5,O=C(CNC(=O)c1ccco1)OCc1c(F)cccc1Cl,-5.42
6,CC(=O)Nc1ccc(N(C(=O)CNC(=O)c2ccco2)C(C(=O)NC2CCCC2)c2ccco2)cc1 (stereo not drawn),3.72
7,Cc1ccc(S(=O)(=O)Cn2nnnc2C(c2ccc(F)cc2)N2CCC(C(N)=O)CC2)cc1 (stereo not drawn),-44.1
8,Cc1cc(C)nc(N(C#N)Cc2ccc(Br)cc2)n1,4.33
9,COc1ccccc1C(=O)NCCC(=O)NCC(c1ccccc1OC)N1CCCC1 (stereo not drawn),29.8
10,COc1ccc(Br)cc1CNc1ccc(S(N)(=O)=O)cc1,-14.1
11,O=[N+]([O-])/C(C(Cl)=C(Cl)Cl)=C(/Sc1ccccc1)N1CCCCC1,4.71
12,Br.CCCCn1c(=N)n(CC(=O)c2ccc(OC)cc2)c2ccccc21,-73.6
13,CCOc1cc(CNCCO)cc(Br)c1OCc1ccc(Cl)cc1.Cl,-16.5
14,CCn1c2ccccc2c2cnc(N=CN(C)C)c(C#N)c21,-24
15,Cc1ccc(C(=O)NC(=S)Nc2ccc(-c3cc4ccccc4oc3=O)cc2)c(C)c1,27.1
16,CCC(C)N(C(=O)COC(=O)CNC(=O)c1ccccc1F)C1CCS(=O)(=O)C1 (stereo not drawn),4.36
17,Cc1cccc(NC(=S)NCCN2CCOCC2)c1C,13.9
18,CC(O)CNC(=O)c1ccc(-c2nn(C)c(=O)c3ccccc23)cc1 (stereo not drawn),-0.479
19,CC(C)Cn1c2nc3ccccc3nc2c2c(=O)n(CCN3CCOCC3)cnc21,-48.1
20,CCN(CC)C(=O)c1ccc(CS(=O)(=O)c2ccc(OC)cc2)o1,-0.122
21,Nc1nonc1C(=O)NCCNc1ccc([N+](=O)[O-])cc1,-21.9
22,O=C(c1cccc(F)c1)N1CCN(Cc2ccco2)CC1,4.78

row,Compound,"hERG current change (%, negative = inhibition) at 10uM [%]"
1,C/C(=N\NC(=O)C1CC1)c1ccc(N2CCOCC2)cc1,-0.403
2,COc1ccc(Cl)cc1NC(=O)CN(C)C(=O)CCCNC(=O)c1ccc(Cl)cc1,-55.4
3,COc1ccccc1C(=O)Nc1ccnn1C1CCN(Cc2csc(C(C)=O)c2)CC1,-72.9
4,CON=C1CCN(c2ncc(C(F)(F)F)cc2Cl)CC1,-5.78
5,O=C(O)c1ccc(/C=N/Nc2ncc(C(F)(F)F)cc2Cl)cc1,3.54
6,COc1ccc(C(CNC(=O)c2cc3c(s2)CCC(C)C3)N2CCCC2)cc1 (stereo not drawn),-57.7
7,c1ccc(-c2ccc(-c3ccccn3)s2)nc1,-8.87
8,FC(F)(F)c1ccc(-c2csc(-c3ccno3)n2)cc1,1.72
9,COc1cc2nc(Nc3cccc(F)c3)nc(N)c2cc1OC.Cl,-17.7
10,CC[N+](C)(C)CC/C=C1/c2ccccc2Sc2ccc(Cl)cc21.[Br-],-25.3
11,Cc1ccc2cc(CNCCc3ccccc3C)c(=O)[nH]c2c1,-69.7
12,CCN(CC)N=Nc1ccc(S(=O)(=O)N2CCSC2C(=O)[O-])cc1.[K+] (stereo not drawn),28.2
13,COc1cccc(-n2c(SCC(=O)NCc3cccs3)nc3ccccc3c2=O)c1,-2.74
14,CN1CCN(C(=S)NC(=O)c2ccccc2Br)CC1,11.2
15,Cc1ccc(OCCC(=O)OCC(=O)Nc2ccc3[nH]c(=O)[nH]c3c2)cc1,-20.3
16,c1ccc(C(c2ccccc2)N2CCN(c3ccc4ccccc4n3)CC2)cc1,-3.18
17,CC(/C=N/NC(=O)Cc1cccn1C)=C\c1ccco1,-13.1
18,CCn1nnnc1NCc1ccc(Cl)cc1,9.44
19,Clc1ccc(Cn2ncc3c(N4CCCC4)ncnc32)cc1,-56.7
20,CC(C)c1ccc(OCc2cccc(C(=O)N/N=C/c3cccnc3)c2)cc1,-5.29
21,Cc1cccc(C)c1NC(=S)N(CCc1ccncc1)C(C)C,-1.45
22,Cc1cccc(C)c1NC(=O)CN(C)C(=O)c1ccc(-n2cncn2)c([N+](=O)[O-])c1,-6.43

row,Compound,"hERG current change (%, negative = inhibition) at 10uM [%]"
1,COc1nc(Oc2ccc(=O)n(C)n2)nc(N(C)C)n1,0.595
2,CN(C)c1nc(Oc2ccc(=O)n(-c3ccccc3)n2)nc(N2CCOCC2)n1,9.19
3,O=C(NCc1ccccc1CN1CCCC1)c1ccc(OCc2cscn2)cc1,-30
4,Cc1ccc(C(C)C)c(OCC(=O)N2CCN(Cc3nc4cc([N+](=O)[O-])ccc4n3C)CC2)c1,-65.8
5,CC1CN(S(=O)(=O)c2ccc(C(=O)N(CCCN(C)C)c3nc4c(Cl)cccc4s3)cc2)CC(C)O1.Cl (stereo not drawn),-36.7
6,CC(=O)c1ccc(NS(=O)(=O)Cc2ccccc2)cc1,3.41
7,CC(=O)N1CCN(c2ccc(Nc3nc(C)nc4c3oc3ccccc34)cc2)CC1.Cl,-51.3
8,O=c1cc(CO)occ1OCc1cccc(F)c1,-9.93
9,Cc1cc(=O)oc2cc(OCC(=O)N3CCN(c4ccccc4)CC3)ccc12,-36.6
10,O=C(CN1CCN(CC(=O)Nc2ccccc2F)CC1)Nc1ccc2c(c1)OCCO2,-71.2
11,N#Cc1ccc(-c2nc3ccccc3nc2-c2ccccc2)cc1C#N,21.7
12,COc1ccccc1OCC(O)CN1CCN(CC(=O)Nc2c(C)cccc2C)CC1 (stereo not drawn),-18.6
13,CC(=O)Nc1ccccc1NC(=O)C/C(C)=N/NC(=O)Cc1cccc2ccccc12,10.8
14,Cc1cccc(-n2nnc(C(=O)NCc3ccco3)c2N)c1,-10.2
15,CCOC(=O)CSc1nnc(-c2cccc(Cl)c2)n1CC,-3.47
16,CCN1CCN(c2nc3ccccc3n3cnnc23)CC1,-14.8
17,O=C(c1ccc(S(=O)(=O)NCc2ccco2)cc1)N1CCN(Cc2ccc3c(c2)OCO3)CC1,-32.5
18,O=C(NC(Cc1ccccc1)C(=O)O)/C(=C\c1ccc(F)cc1)NC(=O)c1ccccc1 (stereo not drawn),11.1
19,COc1cc(CNC2CCCC2)cc(Cl)c1OCc1ccccc1Cl.Cl,-30
20,O=C(COc1ccc(Cl)cc1Cl)NCCCNC(=O)c1cnccn1,-56.5
21,CCOC(=O)C1CCN(CCC(=O)Nc2ccc(Br)c(C)c2)CC1,-62.8
22,Cc1ccc(S(=O)(=O)/N=c2\scc(C)n2C)cc1,0.491

row,Compound,"hERG current change (%, negative = inhibition) at 10uM [%]"
1,CCCC(=O)Nc1cccc(NC(=O)c2ccc3c(c2)OCO3)c1,-52.3
2,Cn1c(SCCCC(=O)c2ccccc2)nnc1-c1ccncc1,-42.9
3,COc1ccc(CNC(=O)CSc2n[nH]c(N)n2)cc1,20.1
4,CC(C)(C)NC(=O)COC(=O)CCC(=O)c1ccc(F)cc1,12
5,O=C(Nc1ccc(N2CCN(C(=O)c3ccccc3)CC2)c(Cl)c1)c1ncn[nH]1,-5.79
6,C/C=C(/C)C(=O)O[C@@H]1[C@H](OC(=O)C=C(C)C)c2c(ccc3ccc(=O)oc23)OC1(C)C,-0.258
7,CCCCn1c(CCCNC(=O)c2ccco2)nc2ccccc21,-40.5
8,Cc1cc(NC(=O)c2ccc(Br)c(S(=O)(=O)N3CCCC3)c2)no1,0.115
9,COc1ccccc1-n1cnnc1SCC(=O)Nc1ncc(Cl)cc1Cl,-0.265
10,CCCCn1nc(C(=O)NCc2ccccc2CN2CCCC2)c2ccccc2c1=O,-64.6
11,CN(C)CCNC(=O)/C(=C/c1cccc([N+](=O)[O-])c1)NC(=O)c1ccccc1,-66.9
12,O=C(CCCNC(=O)c1ccc(Cl)cc1)Nc1cccc(S(=O)(=O)N2CCCCC2)c1,-20.2
13,O=S(=O)(NCC(c1ccc2c(c1)OCO2)N1CCOCC1)c1ccc(F)cc1 (stereo not drawn),-6.81
14,O=C(COC(=O)c1ccc2c(c1)OCO2)Nc1ccccc1F,11.8
15,Cn1c(SCc2cc(=O)n3cc(Br)ccc3n2)nnc1C1COc2ccccc2O1 (stereo not drawn),-72
16,COC(=O)C(=O)/C=C(\O)c1ccc(C)cc1,-2.4
17,O=C(c1ccc(Cl)c(S(=O)(=O)NCc2ccco2)c1)N1CCN(c2ccc(F)cc2)CC1,-70.3
18,Cc1oc(-c2cccc(Cl)c2)nc1CN1CCCC(C(=O)NCCCN2CCOCC2)C1 (stereo not drawn),-28.1
19,CC(/C=C/c1cccc([N+](=O)[O-])c1)=N/NC(=O)c1cccnc1,-22.7
20,Cc1ccc(CCNC(=O)C2CCC(=O)N(Cc3cccc(F)c3)C2)cc1 (stereo not drawn),-4.64
21,O=C(Nc1ccccc1C(=O)OCC(=O)N1CCc2ccccc2C1)c1ccco1,-30.9
